Assay outcomes from PubChem.
NPSR antag – neuropeptide S receptor (human) antagonism, cAMP; Q6W5P4; CHO-NPSR cells, cAMP TR-FRET, antagonist mode; Potency, µM (titrated, usually from 38.3 µM), for the others: at the highest dose activity change, negative = inhibition, hits mostly inhibitors; 220,000 tested, 1% active; AID 1461; note: nearly all actives have a fitted effect of over 50% in size
B2AR arrestin – recruits beta-arrestin to the human beta2-adrenergic receptor | Potency, µM (titrated, usually from 46.1 µM), for inactives: at the top dose activation, hits mostly activators | 330,000 tested, 0.02% active | beta-arrestin recruitment to beta2AR, cell-based reporter | P07550;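 note: 0% = DMSO controls and full agonism = EC100 isoproterenol or metaproterenol; nearly all actives have a fitted effect of over 65% in size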
Target sequence (P07550 whole entry, looked up): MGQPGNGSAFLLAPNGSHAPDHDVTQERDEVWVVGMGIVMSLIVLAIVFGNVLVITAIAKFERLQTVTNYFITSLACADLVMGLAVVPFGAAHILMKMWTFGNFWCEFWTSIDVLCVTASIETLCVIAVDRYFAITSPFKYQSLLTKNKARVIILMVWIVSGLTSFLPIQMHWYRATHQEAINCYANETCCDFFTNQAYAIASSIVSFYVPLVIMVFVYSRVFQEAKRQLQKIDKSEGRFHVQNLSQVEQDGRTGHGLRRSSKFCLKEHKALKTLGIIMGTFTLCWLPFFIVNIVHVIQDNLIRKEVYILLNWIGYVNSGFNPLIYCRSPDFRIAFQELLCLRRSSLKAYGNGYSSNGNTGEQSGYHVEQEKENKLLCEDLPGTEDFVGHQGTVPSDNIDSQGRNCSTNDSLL
Gal4-VP16 FLuc – inhibits Gal4-VP16 luciferase reporter, ROR gamma counter-screen. Drosophila S2 Gal4-VP16 UAS-luciferase, luminescence, 20 h. Potency, µM (top dose mostly 53.6 µM), without a hit: at the highest dose activity, negative = inhibition, usual class: inhibitors. 310,000 tested, 3.5% active;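 note: Gal4-VP16 expression switched on by copper sulfate through the metallothionein promoter; nearly all actives have a fitted effect of over 50% in size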
RORg inh – inhibitors of mouse ROR gamma transcriptional activity; Drosophila S2 Gal4-RORgamma UAS-luciferase reporter, 20 h; Potency, µM (top dose mostly 53.6 µM), for inactives: at the top dose activity change, negative = inhibition, actives largely listed as inhibitors; 310,000 tested, 5.4% active; P51450; note: nearly all actives have a fitted effect of over 60% in size
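Luciferase reporter read in Schneider cells carrying Gal4-RORγ (mouse) and UAS-Photinus luciferase; cells given compound 1 h before 700 uM copper sulfate induction, then incubated 20 h at ambient temperature.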
The depositor's hits bear a star; ? = inconclusive; · = not tested or not shown; [ ] = remark or other dose. Shown are actives, neighbours in structure and some others; about 5.7% of the full set was active somewhere. Calls come from the whole dose curve; as a rule, active = well fitted curve in the direction sought with a large enough effect; inconclusive = small, poorly fitted or top-dose-only effect, or another doubt; inactive = no such curve, though single readings can be large; an effect the other way counts as inactive or inconclusive. Unless noted, % is set by controls: 0 for no effect and ±100 for the full control effect; potency is the fitted concentration of half-maximal effect.

SMILES	NPSR antag	B2AR arrestin	Gal4-VP16 FLuc	RORg inh
Cc1ccc2nc3sc(C(=O)Nc4ccc(F)cc4)cc3cc2c1	·	0%	·	·
CC(C)c1ccc(/C=C2\SC(=O)N(CC(=O)NC3C=CS(=O)(=O)C3)C2=O)cc1 (centres undefined)	·	0%	4.5µM*	?
COc1ccc(/C=c2\s/c(=C/C(=O)c3ccc(C)cc3)[nH]c2=O)cc1OC	-20%	3%	?	13µM*
CCOC(=O)C1=CN(Cc2ccco2)S(=O)(=O)NC1c1cccc(OC)c1 (centres undefined)	·	0%	·	·
Cc1ccc(Cl)cc1NC(=O)c1cc2ccccc2cc1O	?	0%	2.8µM*	5µM*
COC(=O)c1ccccc1NCC(=O)c1ccc(OC)cc1	·	0%	18µM*	29%
CC1=NN(C(=O)c2cccc(Cn3nc(C)c([N+](=O)[O-])c3C)c2)C(O)(C(F)(F)F)C1 (centres undefined)	-5%[46.1 µM]	0%	7.1µM*	3.2µM*
COc1cccc(/C=N/n2c(C)nc3ccccc3c2=O)c1O	-7%[46.1 µM]	0%	16µM*	3.2µM*
CCN1CCN(C(=S)NC(=O)c2cccs2)CC1	·	0%	?	6.3µM*
CCNC(=S)N1CCN(c2nc(-c3cccc(OC)c3)cs2)CC1	·	0%	?	14%
Cc1cc(C)c2sc(N(CCN(C)C)C(=O)CCS(=O)(=O)c3ccccc3)nc2c1	·	-1%	?	?
Cc1[nH]n(-c2ccccc2)c(=O)c1N=Nc1ccc(C(=O)O)cc1	·	0%	15%	31%
O=C(Nc1ccc(S(=O)(=O)Nc2ncccn2)cc1)c1ccc(S(=O)(=O)N2CCCC2)cc1	20%	0%	-5%	13µM*
Cc1c(N2C(=O)/C(=C3/C(=O)N(C)c4ccccc43)SC2=S)c(=O)n(-c2ccccc2)n1C	0%[46.1 µM]	0%	9%	7.9µM*
Cc1ccc(S(=O)(=O)N2CCN(C(=O)C3CSC4(C)CCC(=O)N34)CC2)cc1C (centres undefined)	·	0%	·	·
Cc1sc2ncnc(NCC(C)(C)N3CCOCC3)c2c1C	-18%[46.1 µM]	0%	18µM*	?
Cc1ccc(-n2c(COc3ccccc3)n[nH]c2=S)cc1	-26%	0%	?	2.5µM*
CCC(=O)Nc1cccc(-c2ccc(N3CCCCC3)nn2)c1	·	0%	2.8µM*	2.5µM*
Oc1ccc(Nc2ncnc3ccccc23)cc1	·	0%	?	39%
O=C(Nc1ccccc1)N1CCCC2(CCN(C(=O)c3cc(C(F)(F)F)cc(C(F)(F)F)c3)CC2)C1	·	·	-2%	-7%
Cc1cc(C)nc(N/N=C/C2=C(N3CCOCC3)C(=C\c3ccc(Cl)cc3)/CC2)n1	?	-1%	?	10µM*
Cc1occc1C(=O)Nc1ccc2c(c1)OCCO2	29%[46.1 µM]	0%	?	8.9µM*
Cc1ccc(C)c(-n2c3nc(=O)[nH]c(=O)c-3cc3cc([N+](=O)[O-])ccc32)c1	-16%	-1%	11µM*	10µM*
CC(=O)OCC1OC(C#CCCc2ccccc2)C=CC1OC(C)=O (centres undefined)	·	·	-2%[10 µM]	17%[10 µM]
COc1cc(/C=C/C(=O)c2ccc(C)c([N+](=O)[O-])c2)cc(OC)c1O	10%	-1%	?	?
SMILES	NPSR antag	B2AR arrestin	Gal4-VP16 FLuc	RORg inh
COc1ccccc1NC(=S)NC1CCC(CC2CCC(NC(=S)Nc3ccccc3OC)CC2)CC1 (centres undefined)	-11%[46.1 µM]	0%	3.2µM*	3.5µM*
Oc1ccc(Cl)cc1-c1cc(-c2cccc(Br)c2)n[nH]1	-22%[46.1 µM]	0%	0.89µM*	?
CCCCN(C(=O)Cc1ccc(S(=O)(=O)N2CCOCC2)s1)c1c(N)n(CC(C)C)c(=O)[nH]c1=O	·	0%	·	·
COc1ccc(NC(=S)NC2CCCCC2)cn1	4%	0%	?	13µM*
CC(=O)OC1COC(n2ccc3ccccc32)C(OC(C)=O)C1OC(C)=O (centres undefined)	-12%[46.1 µM]	-1%	-1%	1%
CC(C)(C)OC(=O)N1CCN(C(=O)c2nc[nH]c2C(=O)N2CCN(c3ccccc3)CC2)CC1	·	0%	·	·
CC(=O)Nc1ccc(NC(=O)CSc2nnc(NC(=O)c3cccc(F)c3)s2)cc1	·	0%	?	13µM*
COCCn1c(C)cc(C(=O)CSc2cc(C)c3ccc(OC)cc3n2)c1C	-17%[46.1 µM]	-1%	2.2µM*	6.3µM*
CN(C(=O)CN1C(=O)/C(=C/c2ccccc2Cl)SC1=S)C1CCS(=O)(=O)C1 (centres undefined)	·	0%	?	10µM*
COc1cc(NC(=S)Nc2ccccn2)cc(OC)c1OC	-15%	0%	22µM*	3.5µM*
C=C(C)C(=O)OCC(C)O (centres undefined)	·	·	-1%	-9%
COc1ccccc1C(=O)NNC(=S)NC(=O)c1cc(OC)c(OC)c(OC)c1	-8%	0%	18%	?
N#Cc1c(N)nc(Sc2ccc(Cl)cc2)c(C#N)c1-c1ccccc1Cl	10%[7.67 µM]	1%	?	-5%
CCOC(=O)C1=C(C)Nc2nc3ccccc3n2C1c1ccc(O)cc1 (centres undefined)	7%	-1%	-11%	-5%
CCC(C)c1ccc(NC(=S)Nc2ccc(OC)cc2)cc1 (centres undefined)	-20%	0%	5.6µM*	7.1µM*
CN(Cc1ccccc1)Cc1nc2scc(-c3ccccc3)c2c(=O)[nH]1	-29%	0%	?	3.2µM*
COc1ccccc1C(=O)NCC(=O)OCCCOC(=O)CNC(=O)c1ccccc1OC	·	-1%	1%	-26%
CC(C)CCNC(=O)c1cccc(Cl)c1	-1%[46.1 µM]	0%	10%	21%
NC(=S)n1[nH]c(-c2ccc([N+](=O)[O-])cc2)c(N=Nc2ccc(Cl)cc2)c1=O	-22%	16µM*	?	0.4µM*
CC1=NN(C(=O)COc2ccccc2)C(O)(c2cccnc2)C1 (centres undefined)	-12%	0%	0%	5%
O=C(NC(=S)N1CCN(c2ccc([N+](=O)[O-])cc2)CC1)c1ccc(F)cc1	-23%	3%	1µM*	1.1µM*
COc1ccc(-c2nc3cnc(N4CCN(C)CC4)nc3n(C)c2=O)cc1	·	·	4%	-18%
CCOc1ccc(NC(=S)Nc2ccc(OC)cc2)cc1	6%	0%	?	7.9µM*
O=C(O)/C=C/C(=O)N1N=C(c2ccco2)CC1c1ccco1 (centres undefined)	·	0%	2%	13%
CCOC(=O)C1CCCCN1Cc1ccc(OC)c(OC)c1 (centres undefined)	15%	-1%	0%	-12%
SMILES	NPSR antag	B2AR arrestin	Gal4-VP16 FLuc	RORg inh
CC(C)(C)c1csc(NNC(=O)c2ccc(Cl)cc2)n1	-5%	-1%	7.1µM*	0.45µM*
Cc1nc2ccccn2c1-c1csc(NCc2ccco2)n1	-13%[46.1 µM]	0%	?	11µM*
C[C@H](CO)N1C[C@H](C)[C@@H](CN(C)Cc2ccncc2)Oc2ccc(NC(=O)CCCCCC(=O)Nc3ccccc3N)cc2C1=O	·	-1%	·	·
Cc1cc(C)nc(N2CCCC(C(=O)NCCC3=CCCCC3)C2)n1 (centres undefined)	-1%[46.1 µM]	-1%	2%	-14%
Cc1ccc(S(=O)(=O)NCCSc2ncccn2)cc1	-12%	0%	2%	-18%
COc1ccccc1/C(C)=N/NC(=O)c1nnn(-c2nonc2N)c1C(C)C	·	4%	-29%	7.1µM*
COc1ccc(-c2nc(-c3ccccn3)no2)cc1	-8%	0%	0.32µM*	0.56µM*
O/N=C\c1ccc2noc(-c3ccc(Cl)cc3)c2c1	·	0%	-5%	-13%
